Data published in PubChem BioAssay.
Activity calls are given as the source filed them. Rule as the data show it, unless noted: active = inhibition above about 80%; inactive = the rest.

Assays:
[1] = growth inhibition, single agent or in combination, cell-based, chromothripsis tumors, cisplatin or BGB combos (AID 1671449); conditions: LFS_MB_P medulloblastoma cells;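 also: cells exposed for 96 hours; 0% = vehicle DMSO and 100% = killing by high DMSO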
[2] = growth inhibition, single agent and combos, cell-based, chromothripsis tumors, cisplatin or BGB combos (AID 1671450); conditions: HDN33 neuroblastoma cells, stronger effect = higher value;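 also: cells exposed to compound for four days; 0% = vehicle DMSO and 100% = cell killing by high DMSO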
[3] = growth inhibition, single agents and combos, ICB984, cell-based, cisplatin or BGB combos, synergistic combos for chromothripsis tumors (AID 1671451; call rule not given here;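 also: cells exposed for 96 hours before readout; 0% = vehicle DMSO and 100% = killing by high DMSO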); conditions: ICB984 medulloblastoma cells, drug combinations, stronger effect = higher value
[4] = growth inhibition, single agents and combos, LFS_MB_1R, cell-based, cisplatin or BGB combos, synergistic combos for chromothripsis tumors (AID 1671452); conditions: LFS_MB_1R medulloblastoma cells, stronger effect = higher value;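 also: cells exposed for 96 hours before readout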
[5] = growth inhibition, single agents and combos, HTB85, cell-based, BGB or cisplatin IC20 combos, synergistic combos for chromothripsis tumors (AID 1671453); conditions: HTB85 osteosarcoma cells, drug combinations, stronger effect = higher value;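 also: cells exposed for 96 hours before readout; 0% = vehicle DMSO and 100% = high DMSO killing control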
[6] = growth inhibition, single agents and combos, CRL2098, cell-based, BGB or cisplatin IC20 combos, synergistic combos for chromothripsis tumors (AID 1671454); conditions: CRL2098 osteosarcoma cells, drug combinations, stronger effect = higher value;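 also: cells exposed for 96 h before readout; 0% = vehicle DMSO and 100% = killing by high DMSO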
[7] = growth inhibition, single agents and combos, HD-MB03, cell-based, BGB or cisplatin IC20 combos, synergistic combos for chromothripsis tumors (AID 1671455; in the data active = inhibition above about 83%;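 also: 0% = vehicle DMSO and 100% = high DMSO as cytotoxic control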); conditions: HD-MB03 medulloblastoma cells, stronger effect = higher value
[8] = growth inhibition, single agents and combos, UWB1.289, cell-based, BGB or cisplatin combos, synergistic combos for chromothripsis tumors (AID 1671456); conditions: UWB1.289 ovarian carcinoma cells, stronger effect = higher value;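 also: cells exposed to compound for four days; 0% = vehicle DMSO and 100% = killing by high DMSO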
[9] = growth inhibition, single agents and combos, LFS_MB_2R, cell-based, cisplatin combos, synergistic combos for chromothripsis tumors (AID 1671457); conditions: LFS_MB_2R medulloblastoma cells, stronger effect = higher value;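 also: cells exposed to compound for four days before readout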
[10] = growth inhibition, MDA-MB-436, cell-based, BGB or cisplatin combos, synergistic combos for chromothripsis tumors (AID 1671458; call rule not given here;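 also: cells exposed for 96 hours; 0% = vehicle DMSO and 100% = killing by high DMSO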); conditions: MDA-MB-436 breast carcinoma growth inhibition, drug combinations, stronger effect = higher value
[11] = UWB1.289_BRCA1 ovarian cancer growth, cell-based, BGB or cisplatin combinations (AID 1671459); conditions: UWB1.289 BRCA1 ovarian carcinoma, drug combinations, stronger effect = higher value
[12] = drug combination toxicity in non-malignant astrocytes – cell-based, BGB or cisplatin IC20 combos, cytotoxicity control for chromothriptic childhood tumor combination screen (AID 1671460); conditions: Human astrocytes, viability inhibition, drug combinations, at 0.5 µM, stronger effect = higher value;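 also: cells exposed to compounds for 96 hours before viability readout; 0% = vehicle and 100% = killing control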
[13] = BT084 cell growth, single and combined drugs, ICGC_MB145, cisplatin and BGB IC40 combos (AID 1671461); conditions: BT084 medulloblastoma cells, drug combinations, stronger effect = higher value;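 also: cells exposed to drugs for 96 hours; 0% = vehicle DMSO and 100% = high DMSO full killing control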
[14] = RCMB18 cell growth, single agent and combined, cisplatin and BGB IC40 combos (AID 1671462); conditions: RCMB18 medulloblastoma cells, stronger effect = higher value;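 also: cells exposed to compound for four days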
[15] = CRL1545 cell growth, single agent and combined, cisplatin and BGB IC20 combos (AID 1671464); conditions: CRL1545 osteosarcoma cells, stronger effect = higher value;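 also: cells exposed to compound for 96 hours before readout; 0% = vehicle DMSO and 100% = high DMSO killing control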
[16] = measured here: combination with BGB IC40, at 0.05 µM
[17] = measured here: with BGB IC20 combination, at 0.5 µM
[18] = measured here: with cisplatin IC20 combination, at 0.5 µM
[19] = measured here: combination with cisplatin, at 0.5 µM
[20] = measured here: combination with cisplatin, at 5 µM

O=C1N=c2ccccc2=C1c1c(O)[nH]c2ccccc12
inhibition ([1]; at 0.5 µM, stronger effect = higher value): -10.5% (inactive)
inhibition ([1]; measured here: combination with BGB IC20, at 0.005 µM): -1.18%
inhibition ([1]; measured here: combination with BGB IC40, at 0.005 µM): -11.2%
inhibition [1, 16]: -2.67%
inhibition ([1]; measured here: combination with cisplatin, at 0.5 µM, stronger effect = higher value): -21%
inhibition ([1]; measured here: combination with cisplatin, at 5 µM, stronger effect = higher value): 114%
inhibition ([2]; BGB combo, at 5 µM): 61%
inhibition ([2]; at 0.5 µM): 5.47% (inactive)
inhibition ([2]; cisplatin combo, at 5 µM): 51.4%
inhibition [2, 17]: 16.4%
inhibition [2, 18]: -3.78%
inhibition ([2]; single agent, at 5 µM): 45.3%
inhibition ([3]; BGB IC20 combo, at 0.005 µM): 11.6%
inhibition ([3]; BGB IC40 combo, at 0.005 µM): 12.6%
inhibition ([3]; BGB IC40 combo, at 0.05 µM): 98.1%
inhibition ([3]; at 0.5 µM): -13.3% (inactive)
inhibition ([3]; cisplatin combo, at 0.05 µM): 98%
inhibition ([3]; cisplatin combo, at 0.5 µM): -8.2%
inhibition ([3]; cisplatin combo, at 5 µM): -23.1%
inhibition ([3]; measured here: 5 uM single agent, at 5 µM): -12.3%
inhibition ([4]; at 0.5 µM): 38.6% (inactive)
inhibition [4, 16]: -8.14%
inhibition [4, 19]: 68.7%
inhibition [4, 20]: 104%
inhibition ([5]; at 0.5 µM): -27.2% (inactive)
inhibition ([5]; measured here: with BGB IC20, at 0.5 µM): -36.8%
inhibition ([5]; measured here: with BGB IC20, at 5 µM): 49.4%
inhibition ([5]; measured here: with cisplatin IC20, at 0.5 µM): -31.8%
inhibition ([5]; measured here: with cisplatin IC20, at 5 µM): 19.9%
inhibition ([5]; single agent, at 5 µM): 73.7%
inhibition ([6]; at 0.5 µM): -38.8% (inactive)
inhibition ([6]; measured here: combination with BGB at IC20, at 0.5 µM): -85.6%
inhibition ([6]; measured here: combination with cisplatin at IC20, at 0.5 µM): -13.6%
inhibition ([7]; at 0.5 µM): -7.99% (inactive)
inhibition ([7]; measured here: combo with BGB at IC20, at 0.5 µM): -0.15%
inhibition ([7]; measured here: combo with cisplatin at IC20, at 0.5 µM): -18.7%
inhibition ([8]; at 0.5 µM): -2.76% (inactive)
inhibition ([8]; measured here: inhibition with BGB combination, at 0.05 µM): -4.21%
inhibition ([8]; measured here: inhibition with cisplatin combination, at 0.05 µM): -14.6%
inhibition ([9]; at 0.5 µM): -4.68% (inactive)
inhibition [9, 19]: -7.54%
inhibition [9, 20]: 96.6%
inhibition ([10]; at 0.5 µM): 0.62% (inactive)
inhibition ([10]; measured here: BGB combination, at 0.5 µM): -2.01%
inhibition ([10]; measured here: BGB combination, at 5 µM): 38.1%
inhibition ([10]; measured here: cisplatin combination, at 0.5 µM): 2.13%
inhibition ([10]; measured here: cisplatin combination, at 5 µM): 46%
inhibition ([11]; BGB combination, concentration series, at 5 µM): 47.2%
inhibition ([11]; at 0.5 µM): -5.34% (inactive)
inhibition ([11]; cisplatin combination, concentration series, at 5 µM): 63.2%
inhibition [12]: -0.99% (inactive)
inhibition ([12]; measured here: combo with BGB IC20): 17.5%
inhibition ([12]; measured here: combo with cisplatin IC20): -29.2%
inhibition ([13]; at 0.5 µM): -8.62% (inactive)
inhibition ([13]; cisplatin combination, at 0.5 µM): -4.64%
inhibition ([13]; cisplatin combination, at 5 µM): 99.5%
inhibition ([13]; measured here: BGB IC40 combination 0.05 uM, at 0.05 µM): 21.5%
inhibition ([13]; single agent, at 5 µM): 59.7%
inhibition ([14]; at 0.5 µM): 50.6% (inactive)
inhibition ([14]; cisplatin combo, at 5 µM): 103%
inhibition ([14]; measured here: BGB IC40 combination, at 0.05 µM): -10.1%
inhibition [14, 19]: 81.1%
inhibition ([14]; single agent, at 5 µM): 98.9%
inhibition ([15]; at 0.5 µM): 7.46% (inactive)
inhibition [15, 17]: -4.11%
inhibition [15, 18]: 11.3%
inhibition ([15]; single agent, at 0.05 µM): -37%
inhibition ([15]; single agent, at 5 µM): 95.5%
